Several values for one entry are separate records, joined by “and”; a condition that tells them apart may be missing. Equal values may be shown once. Inconclusive results are not listed. Activity calls are given as the source filed them. The call rests on the fitted dose curve; in most records, active means well fitted inhibition curve with a large enough effect in the repeat runs; inconclusive means weak or mixed curves; inactive means flat fitted curve, though single readings scatter.
These molecules were tested against Voltage-gated inwardly rectifying potassium channel KCNH2 (Homo sapiens) (UniProt Q12809) (assay: Human Ether-a-go-go-Related Gene (hERG) channel small molecule antagonists: fluorescence cell-based qHTS assay (AID 1671200; further: nearly all actives have a fitted effect of over 50% in size)). Conditions: hERG-U2OS cells, FluxOR thallium flux fluorescence; series mostly up to 76.8 µM; activity change, negative = inhibition: at the top concentration.
Description: National Center for Advancing Translational Sciences [NCATS]
U.S. Environmental Protection Agency [EPA]
National Institutes of Environmental Health Sciences [NIEHS]
National Toxicology Program [NTP]
U.S. Food and Drug Administration [FDA]
Mutations in the hERG channel cause Long QT (LQT) syndrome. LQT syndrome is a cardiac disorder which can cause ventricle arrhythmia and sudden death. Additionally, compounds which block the hERG channel can cause acquired LQT syndrome. Several FDA approved drugs have been removed from the market due to their hERG blocking activity. A cell-based hERG channel inhibition assay can be used to screen chemical compounds that inhibit hERG channel. This assay measures hERG channel activity using thallium ions as surrogate ions to measure potassium into the cells.
Tox21 Assay Protocol Summary:
hERG-U2OS cells were resuspended in culture medium and dispensed into 1536-well, black wall/clear-bottom plates at 1000cells/well/3uL using a Multidrop Combi dispenser (Thermo Fisher, Waltham, MA). After plates were incubated at 37 C overnight, 3 uL of Loading Buffer provided by FluxOR II Potassium Ion Channel Assay kit (Thermo, Carlsbad, CA) was added to each well. The assay plates were then incubated at room temperature in the dark for 1h. […] After the assay plates were incubated at room temperature for 10 min, 1 uL of Stimulus Buffer provided by FluxOR II Potassium Ion Channel Assay kit was added into each well and fluorescence intensity (480nm excitation/540nm emission) was continuously measured for 2 min at 1 second intervals using a Functional Drug Screening System (FDSS) 7000EX kinetic plate reader (Hamamatsu, Japan).
On the % scale 0 is the no-effect control and ±100 the full control effect; potency means the concentration at half of the fitted maximal effect.

Voltage-gated inwardly rectifying potassium channel KCNH2 (Homo sapiens), sequence (Q12809 whole entry, looked up): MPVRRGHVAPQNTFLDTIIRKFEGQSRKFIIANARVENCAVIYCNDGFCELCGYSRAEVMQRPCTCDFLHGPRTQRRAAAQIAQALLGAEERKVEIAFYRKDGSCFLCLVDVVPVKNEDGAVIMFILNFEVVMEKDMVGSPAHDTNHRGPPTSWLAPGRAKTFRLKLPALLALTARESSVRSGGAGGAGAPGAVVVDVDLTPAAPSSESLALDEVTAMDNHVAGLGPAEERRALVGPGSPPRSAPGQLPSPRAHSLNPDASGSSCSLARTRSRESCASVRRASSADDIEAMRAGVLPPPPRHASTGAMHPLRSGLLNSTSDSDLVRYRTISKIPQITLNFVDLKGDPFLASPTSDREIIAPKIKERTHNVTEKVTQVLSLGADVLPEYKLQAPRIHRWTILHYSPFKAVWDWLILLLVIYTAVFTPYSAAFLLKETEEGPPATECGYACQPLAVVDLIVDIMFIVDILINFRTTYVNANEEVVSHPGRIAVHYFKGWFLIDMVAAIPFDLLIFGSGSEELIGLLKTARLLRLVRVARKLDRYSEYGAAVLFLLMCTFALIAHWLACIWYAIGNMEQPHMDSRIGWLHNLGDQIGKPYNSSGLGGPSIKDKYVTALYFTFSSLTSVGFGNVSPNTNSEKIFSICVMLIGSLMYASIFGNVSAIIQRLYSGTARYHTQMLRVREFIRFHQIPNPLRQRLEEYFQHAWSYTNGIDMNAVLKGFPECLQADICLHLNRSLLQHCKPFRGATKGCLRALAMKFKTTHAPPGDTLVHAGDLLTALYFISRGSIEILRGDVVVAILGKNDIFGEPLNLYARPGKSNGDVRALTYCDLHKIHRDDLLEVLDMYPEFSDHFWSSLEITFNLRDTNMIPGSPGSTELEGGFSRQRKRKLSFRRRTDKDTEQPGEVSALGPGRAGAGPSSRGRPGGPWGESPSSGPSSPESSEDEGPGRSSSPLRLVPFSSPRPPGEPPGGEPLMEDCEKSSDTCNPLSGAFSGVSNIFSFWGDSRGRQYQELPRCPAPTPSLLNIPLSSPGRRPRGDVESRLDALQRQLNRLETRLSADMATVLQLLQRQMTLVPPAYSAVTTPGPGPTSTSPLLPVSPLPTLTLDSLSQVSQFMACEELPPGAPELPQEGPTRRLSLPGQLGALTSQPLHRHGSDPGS

| SMILES | activity change, negative = inhibition | Potency |
| --- | --- | --- |
| c1ccc2c(c1)[nH]c1cnccc12 | -3.31% (inactive) |  |
| Clc1ccc(-c2ccccc2)cc1 | -13.3% (inactive) |  |
| OC(Cc1ccccc1Cl)(Cn1cncn1)C1(Cl)CC1 (stereo not given) | -15.7% (inactive) |  |
| N#CCCO | -0.982% (inactive) |  |
| CN(C)CCc1c[nH]c2ccc(O)cc12 | -20.3% (inactive) |  |
| CCCCCCCCCBr | -0.0132% (inactive) |  |
| ClC(Cl)=C(Cl)Cl | -1.08% (inactive) |  |
| CC1(C)CC/C(=C/c2ccc(Cl)cc2)C1(O)Cn1cncn1 (stereo not given) | -9.91% (inactive) |  |
| CC(=O)[O-].[Tl+] | -19.4% (inactive) |  |
| ClCCN1CCOCC1 | -3.63% (inactive) |  |
| Nc1ccc([N+](=O)[O-])cc1Cl | 6.6% (inactive) |  |
| CCOC(=O)OC1=C(c2cc(C)ccc2C)C(=O)NC12CCC(OC)CC2 (stereo not given) | -6.7% (inactive) |  |
| O=C(CCCN1CCC2(CC1)C(=O)NCN2c1ccccc1)c1ccc(F)cc1 |  | 1.2 µM (active) |
| [Hg+2].[I-].[I-] | -21.7% (inactive) |  |
| Cc1ccc(C(=O)Cl)cc1 | 0.0307% (inactive) |  |
| O=c1ssc(Cl)c1Cl |  | 49 µM (active) |
| CC(C)CCCCCOC(=O)c1ccccc1C(=O)OCCCCCC(C)C | 1.14% (inactive) |  |
| O=C(Cl)c1ccc(Cl)cc1 | -6.69% (inactive) |  |
| N#CCCC(Br)(C#N)CBr (stereo not given) |  | 27.5 µM (active) |
| FC(Cl)(Cl)Cl | 4.35% (inactive) |  |

| SMILES | activity change, negative = inhibition | Potency |
| --- | --- | --- |
| CC(=O)c1cc(C(C)(C)C)cc2c1CCC2(C)C | -23.8% (inactive) |  |
| Cc1cc(N=Nc2ccccc2C)ccc1N |  | inactive |
| Cn1[nH]nnc1=S | 4.85% (inactive) |  |
| CC(=O)C(Cl)(Cl)Cl | -2.96% (inactive) |  |
| Brc1c(Br)c(Br)c(Oc2c(Br)c(Br)c(Br)c(Br)c2Br)c(Br)c1Br | -0.0422% [at 15.8 µM] (inactive) |  |
| CCCCCCCCCCCCCN1CC(C)OC(C)C1 (stereo not given) |  | 13.8 µM (active) |
| ClC(Cl)=C(c1ccc(Cl)cc1)c1ccc(Cl)cc1 |  | 39.9 µM (active) and 49 µM (active) |
| O=C1NCN(c2ccccc2)C12CCN(CC1COc3ccccc3O1)CC2 (stereo not given) |  | 7.56 µM (active) |
| ClC1=C(Cl)[C@]2(Cl)[C@@H]3[C@@H](Cl)[C@H](Cl)C[C@@H]3[C@@]1(Cl)C2(Cl)Cl | 10.3% (inactive) |  |
| CCCOCC(=Nc1ccc(Cl)cc1C(F)(F)F)n1ccnc1 |  | 48.9 µM (active) |
| C[C@H]1O[C@@H](O[C@H]2[C@@H](O)C[C@H](O[C@H]3[C@@H](O)C[C@H](O[C@H]4CC[C@@]5(C)[C@H](CC[C@@H]6[C@@H]5CC[C@]5(C)[C@@H](C7=CC(=O)OC7)CC[C@]65O)C4)O[C@@H]3C)O[C@@H]2C)C[C@H](O)[C@@H]1O |  | inactive |
| CCOP(=S)(OCC)SCS(=O)(=O)C(C)(C)C | 2.61% (inactive) |  |
| Clc1ccc(-c2ccc(Cl)c(Cl)c2Cl)c(Cl)c1Cl | -28.2% (inactive) |  |
| CC(C)(O)c1cnn2c(-c3ccc(F)c(-c4c(F)cccc4C#N)c3)cnc2n1 | 9.37% (inactive) |  |
| C=CC(=O)N(C)C | -6.31% (inactive) |  |
| CCOCCOC(C)=O | 1.08% (inactive) |  |
| Nc1c(Oc2ccccc2)cc(O)c2c1C(=O)c1ccccc1C2=O | 1.21% [at 35.3 µM] (inactive) |  |
| C[C@]12CC[C@H](O)C[C@H]1CC[C@@H]1[C@@H]2C[C@@H](O)[C@]2(C)[C@@H](C3=CC(=O)OC3)CC[C@]12O | -3.47% (inactive) |  |
| COc1ccc(N)cc1N |  | inactive |
| ClCc1ccccc1CCl | -5.69% (inactive) |  |

Reference: PubChem BioAssay (Tox21)
